Measurements: PubChem BioAssay (NCATS)
Results filed as inconclusive are left out. The source made the active and inactive calls. Unless noted, calls follow the shape of the dose curve; as a rule, active = well fitted curve in the direction sought with a large enough effect; inconclusive = small, poorly fitted or top-dose-only effect, or another doubt; inactive = no such curve, though single readings can be large; an effect the other way counts as inactive or inconclusive. Bridge positions count the residues as written; N and C are the ends. Square brackets hold non-standard residues; d marks the D form. Peptide text beside a SMILES is read from it. * marks the point of attachment. Octanoyl(6-Me) = CCC(C)CCCCC(=O)*; Dab = NCC[CH](N)C(=O)O

Legend:
AA1029 = assay: qHTS profiling for inhibitors of Plasmodium falciparum proliferation (AID 504749); also: nearly all actives have a fitted effect of over 60% in size; also: potency is read from the fitted curve at half-maximal effect; details: P. falciparum in erythrocytes, SYBR Green DNA, 72 h; series mostly up to 28.7 µM
How it was run: (§1)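 Fluorescence of SYBR Green-bound parasite DNA, read at 485/535 nm, served as the growth measure. Infected erythrocytes were cultured with compound 72 h; artemisinin (0.29 uM) and DMSO wells defined the normalization range.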

ATS189 = assay: as above; details: P. falciparum in erythrocytes, SYBR Green DNA, 72 h; series mostly up to 28.7 µM
How it was run: as §1

ATS95 = assay: as above; details: P. falciparum in erythrocytes, SYBR Green DNA, 72 h; series mostly up to 28.7 µM
How it was run: as §1

CP238 = assay: as above; details: P. falciparum in erythrocytes, SYBR Green DNA, 72 h; series mostly up to 28.7 µM
How it was run: as §1

CP262 = assay: as above; details: P. falciparum in erythrocytes, SYBR Green DNA, 72 h; series mostly up to 28.7 µM
How it was run: as §1

CP286 = assay: as above; details: P. falciparum in erythrocytes, SYBR Green DNA, 72 h; series mostly up to 28.7 µM
How it was run: as §1

GB4 = assay: as above; details: P. falciparum in erythrocytes, SYBR Green DNA, 72 h; series mostly up to 28.7 µM
How it was run: as §1

[1] = Cell Viability - Jurkat (AID 426;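 active = dose-dependent loss of cell ATP signal giving a full or clear fitted curve, ranked by lower potency value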;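 also: potency is read from the fitted curve at half-maximal effect; cells exposed to compound for 40 hours at 37 °C before ATP read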); details: qHTS
How it was run: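 Cytotoxicity was scored as loss of cellular ATP, measured by luciferase-based luminescence, in Jurkat clone E6-1 cells after 40 h compound treatment; tamoxifen and doxorubicin served as positive controls.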

[2] = Cell Viability - Hek293 (AID 427;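 active = compounds whose dose-response curve shows a full or clear partial loss of cell viability, called from curve shape rather than a numeric limit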;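 also: potency is read from the fitted curve at half-maximal effect; cells exposed to compound for 40 hours at 37 °C before reading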); details: qHTS
How it was run: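 Luminescent ATP read-out (CellTiter-Glo, 20 min RT) after 40 hr compound exposure at 37 °C in complete medium. Signal normalized to DMSO (basal) and 100 uM tamoxifen (100% inhibition); concentration-response fitted with the standard Hill equation to give AC50.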

[3] = Cell Viability - N2a (AID 540); details: N2a mouse neuroblastoma cell viability; activity change, negative = cytotoxicity: at 92.2 µM (top of the series);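 also: cells exposed to compound for 40 h at 37 °C; plate controls were DMSO alone for no effect and tamoxifen control for full effect; nearly all actives have a fitted effect of over 45% in size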
How it was run: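 In this qHTS cytotoxicity screen, ATP-dependent luciferase luminescence reports viable N2a cells after a 40 hr compound exposure in complete culture medium. Potencies are AC50 values from standard Hill equation fits.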

[4] = Cell Viability - H-4-II-E (AID 543);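 also: cells exposed to compound for 40 hours; % is scaled to controls: 0 for no effect and ±100 for the full control effect; nearly all actives have a fitted effect of over 35% in size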
How it was run: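 AC50 from Hill-modelled qHTS concentration-response curves. H-4-II-E rat hepatoma cells in complete medium, 40 hr exposure at 37 °C, viability by CellTiter-Glo ATP luminescence.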

[5] = Cell Viability - SH-SY5Y (AID 544);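 also: cells exposed to compound for 40 hours; 0% = DMSO alone and -100% = 100 µM tamoxifen; nearly all actives have a fitted effect of over 55% in size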
How it was run: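 Quantitative HTS in SH-SY5Y neuroblastoma cells, 40 hr treatment at 37 °C, ATP content by luciferase luminescence; AC50 from Hill fits.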

[6] = Cell Viability - LYMP2-007 (AID 979);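 also: cells exposed to compound for 24 h before reading; 0% = DMSO only and the negative end = 92 µM tetraoctylammonium bromide; nearly all actives have a fitted effect of over 60% in size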
How it was run: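 Measured via luciferase-based ATP quantitation: lymphoblastoid cells, 24 hr compound exposure at 37 C, AC50 from Hill fits.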

[7] = Cell Viability - LYMP2-010 (AID 981);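 also: cells exposed to compound for 24 hours at 37 °C; % is scaled to controls: 0 for no effect and ±100 for the full control effect; nearly all actives have a fitted effect of over 55% in size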
How it was run: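 This 24 hr viability screen uses LYMP2-010 lymphoblastoid cells, quantifies ATP via luciferase luminescence, and derives AC50 from Hill fits of qHTS concentration-response data.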

[8] = Cell Viability - LYMP2-016 (AID 984);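 also: cells exposed to compound for 24 hours at 37 °C; % is scaled to controls: 0 for no effect and ±100 for the full control effect; nearly all actives have a fitted effect of over 55% in size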
How it was run: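 Acute toxicity in a Coriell human lymphoblastoid line is scored as loss of intracellular ATP over 24 h of treatment in complete medium. CellTiter-Glo signal is fitted across concentrations with the Hill equation to give AC50.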

[9] = Cell Viability - LYMP2-018 (AID 985);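 also: plate controls were DMSO only for no effect and tetraoctylammonium bromide at 92 µM for full effect; nearly all actives have a fitted effect of over 50% in size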
How it was run: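 In this qHTS viability assay, cells are treated for 24 hr and cellular ATP is quantified by luciferase-based luminescence, with tetraoctylammonium bromide as positive control.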

[10] = Cell Viability - LYMP2-020 (AID 986);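 also: cells exposed to compound for 24 h at 37 °C; plate controls were DMSO only for no effect and tetraoctylammonium bromide at 92 µM for full effect; nearly all actives have a fitted effect of over 55% in size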
How it was run: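 Cells at 2500 per well receive a 24 hr compound exposure at 37 C. Viability is measured as ATP-dependent luciferase luminescence, with AC50 modeled from qHTS concentration-response curves.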

[11] = Cell Viability - LYMP2-022 (AID 987)
How it was run: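 In this qHTS cytotoxicity screen, compound titrations were incubated 24 hr at 37 C with human lymphoblastoid cells in complete medium. Luciferase-based ATP luminescence provided the viability signal.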

[12] = Cell Viability - LYMP2-024 (AID 988);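 also: plate controls were DMSO only for no effect and 92 µM tetraoctylammonium bromide for full effect; nearly all actives have a fitted effect of over 60% in size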
How it was run: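 Cells at 2500 per well received compound for 24 hr after a 5 hr settling period. Viability was scored by CellTiter-Glo luminescence, with AC50 from Hill fits.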

[13] = target: Vitamin D3 receptor (Homo sapiens) (UniProt P11473); assay: qHTS assay for small molecule agonists of vitamin D receptor signaling (AID 588543; calls by dose curve;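 also: 0% = DMSO basal and 100% = reference agonist control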)
Chain of Vitamin D3 receptor (Homo sapiens) (P11473 whole entry, looked up): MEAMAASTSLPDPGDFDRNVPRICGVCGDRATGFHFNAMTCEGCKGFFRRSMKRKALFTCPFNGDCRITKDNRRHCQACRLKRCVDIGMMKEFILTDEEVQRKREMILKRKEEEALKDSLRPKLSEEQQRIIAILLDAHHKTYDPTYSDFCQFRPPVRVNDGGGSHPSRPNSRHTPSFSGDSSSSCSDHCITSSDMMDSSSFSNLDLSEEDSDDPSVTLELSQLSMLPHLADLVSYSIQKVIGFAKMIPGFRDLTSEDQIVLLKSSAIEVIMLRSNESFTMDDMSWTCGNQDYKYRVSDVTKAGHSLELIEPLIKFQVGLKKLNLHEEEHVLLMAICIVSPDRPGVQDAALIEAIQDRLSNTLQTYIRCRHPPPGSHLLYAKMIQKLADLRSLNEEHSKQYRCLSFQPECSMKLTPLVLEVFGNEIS
How it was run: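 qHTS in agonist mode: compound titrations stimulate a VDR-driven β-lactamase reporter in HEK293T cells over 16 h at 37 °C. Response normalized to 50 nM 1α,25-dihydroxyvitamin D3 = 100%, DMSO = 0%; Hill fitting gives EC50 and maximal response.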

CCN1/C(=C/C=C/C=C/c2sc3ccccc3[n+]2CC)Sc2ccccc21
inactive: Potency (CP262)
active: Potency (AA1029) 3.98 µM | Potency (ATS189) 4.47 µM | Potency (ATS95) 5.01 µM | Potency (CP238) 3.16 µM | Potency (CP286) 0.708 µM | Potency (GB4) 7.57 µM

O[C@@H]([C@H](O)[C@@H](O)CBr)[C@@H](O)CBr
inactive: Potency [1] > 92 µM | Potency [2] > 92 µM | activity change, negative = cytotoxicity [3] 11.7% | Potency [4] | Potency [5] | Potency [6] | Potency [7] | Potency [8] | Potency [9] | Potency [10] | Potency [11] | Potency [12] | outcome [13]

CCC(=O)O[C@@H](OP(=O)(CCCCc1ccccc1)CC(=O)N1C[C@H](C2CCCCC2)C[C@H]1C(=O)O)C(C)C (stereo partly specified)
inactive: Potency (AA1029) | Potency (ATS189) | Potency (ATS95) | Potency (CP238) | Potency (CP262) | Potency (CP286) | Potency (GB4)

CC1CCC(C(C)C)C(OC(=O)c2ccccc2O)C1 (stereo unspecified)
inactive: Potency (AA1029) | Potency (ATS189) | Potency (ATS95) | Potency (CP238) | Potency (CP262) | Potency (CP286) | Potency (GB4)

O=NCc1ccc([N+](=O)[O-])o1
inactive: Potency (AA1029) | Potency (ATS189) | Potency (ATS95) | Potency (CP238) | Potency (CP262) | Potency (CP286)
active: Potency (GB4) 13.5 µM

CO/N=C(/C(=O)N[C@@H]1C(=O)N2C(C(=O)O)=CCS[C@H]12)c1csc(N)n1
inactive: Potency (AA1029) | Potency (ATS189) | Potency (ATS95) | Potency (CP238) | Potency (CP262) | Potency (CP286) | Potency (GB4)

O=S(=O)(O)c1ccccc1
inactive: Potency [1] > 92 µM | Potency [2] > 92 µM | activity change, negative = cytotoxicity [3] -0.532% | Potency [4] | Potency [5] | Potency [6] | Potency [7] | Potency [8] | Potency [9] | Potency [10] | Potency [11] | Potency [12] | outcome [13]

O=C1CCc2ccccc2O1
inactive: Potency [1] > 92 µM | Potency [2] > 92 µM | activity change, negative = cytotoxicity [3] 7.64% | Potency [4] | Potency [5] | Potency [6] | Potency [7] | Potency [8] | Potency [9] | Potency [10] | Potency [11] | Potency [12] | outcome [13]

Cc1cc(CC(C)CC(C)(C)C)n(O)c(=O)c1 (stereo unspecified)
active: Potency (AA1029) 3.16 µM | Potency (ATS189) 3.16 µM | Potency (ATS95) 3.16 µM | Potency (CP238) 2.51 µM | Potency (CP262) 3.38 µM | Potency (CP286) 2.82 µM | Potency (GB4) 1.51 µM

CC1(C)S[C@@H]2[C@H](NC(=O)COc3ccccc3)C(=O)N2[C@H]1C(=O)O
inactive: outcome [13] | Potency (AA1029) | Potency (ATS189) | Potency (ATS95) | Potency (CP238) | Potency (CP262) | Potency (CP286) | Potency (GB4)

CCC(C)CCCCC(=O)NC(CCN)C(=O)NC(C(=O)NC(CCN)C(=O)NC1CCNC(=O)C(C(C)O)NC(=O)C(CCN)NC(=O)C(CCN)NC(=O)C(CC(C)C)NC(=O)C(Cc2ccccc2)NC(=O)C(CCN)NC1=O)C(C)O (stereo unspecified) ({Octanoyl(6-Me)}-[Dab]T[Dab][Dab][Dab]FL[Dab][Dab]T; lactam 4-C; configuration not given here)
inactive: Potency (AA1029) | Potency (ATS189) | Potency (ATS95) | Potency (CP238) | Potency (CP262) | Potency (CP286) | Potency (GB4)

c1ccc2scnc2c1
inactive: Potency [1] > 92 µM | Potency [2] > 92 µM | activity change, negative = cytotoxicity [3] -2.55% | Potency [4] | Potency [5] | Potency [6] | Potency [7] | Potency [8] | Potency [9] | Potency [10] | Potency [11] | Potency [12] | outcome [13]

CC(C)(CO)C(O)C(=O)NCCCC(=O)O (stereo unspecified)
active: Potency (ATS189) 2.82 µM | Potency (CP238) 17.8 µM | Potency (CP286) 10 µM
inactive: Potency (AA1029) | Potency (ATS95) | Potency (CP262) | Potency (GB4)

O=C(O)c1ccccc1C(c1ccc(O)cc1)c1ccc(O)cc1
inactive: Potency [1] > 92 µM | Potency [2] > 92 µM | activity change, negative = cytotoxicity [3] 6.19% | Potency [4] | Potency [5] | Potency [6] | Potency [7] | Potency [8] | Potency [9] | Potency [10] | Potency [11] | Potency [12]

Nc1nc(Cl)nc2c1ncn2C1CC(O)C(CO)O1 (stereo unspecified)
inactive: Potency (CP262) | Potency (GB4)

CO[C@@H]1[C@@H](OC2OC(C)C(OC3CC(C)(O)C(OC(=O)CC(C)C)C(C)O3)C(N(C)C)C2O)[C@@H](CC=O)C[C@@H](C)C(=O)/C=C\C2O[C@H]2C[C@@H](C)OC(=O)C[C@H]1OC(C)=O (stereo partly specified)
active: Potency (AA1029) 5.01 µM | Potency (ATS189) 11.2 µM | Potency (ATS95) 11.2 µM | Potency (CP238) 10 µM | Potency (CP286) 4.47 µM | Potency (GB4) 13.5 µM
